The results in this text go back to PubChem BioAssay (NCI).

Compounds without any hit were thinned out: in the full panel of roughly 79,000, 15% have a hit. Values without a mark were called inactive. Calls of active or inactive are those of the source. Cut-off read from the data, not from the text of the source: active = growth inhibition above about 70%; inactive = the rest.

Assay [1] in a line: NCI Yeast Anticancer Drug Screen. Data for the rad50 strain (AID 155).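 Note: 0% = growth of vehicle-only cultures of the same strain.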 To be noted: S. cerevisiae rad50 strain growth inhibition, active compounds read high. In a few lines:
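Relative growth inhibition (compound vs vehicle) was measured in yeast with a defined repair-gene alteration.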

Assay [2] is described as follows: NCI Yeast Anticancer Drug Screen. Data for the mec2-1 strain (AID 157). To be noted: S. cerevisiae mec2-1 strain, active compounds read high. In a few lines:
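Using mec2-1 yeast: add compound, measure growth, express inhibition versus vehicle-treated cultures.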

Assay [3] in a line: NCI Yeast Anticancer Drug Screen. Data for the sgs1 mgt1 strain (AID 161).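 Note: 0% = growth of cultures given vehicle only.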 As to conditions: S. cerevisiae sgs1 mgt1 strain, active compounds read high. In a few lines: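 Compounds are added to genetically altered yeast, and growth is compared with cultures given vehicle alone to give percent inhibition.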
The nature of assay [4]: NCI Yeast Anticancer Drug Screen. Data for the cln2 rad14 strain (AID 165).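 Note: 0% = growth equal to vehicle treated cultures.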 As to conditions: S. cerevisiae cln2 rad14 strain, active compounds read high. An outline of the steps:
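Yeast strain cln2 rad14, bearing defects in cell cycle control and DNA repair, serves as the test system; values reflect growth inhibition compared with vehicle.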

Assay [5] in a line: NCI Yeast Anticancer Drug Screen. Data for the bub3 strain (AID 167). To be noted: S. cerevisiae bub3 mutant strain, active compounds read high. An outline of the steps:
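Screening used yeast with an engineered genetic alteration affecting cell cycle control. Compound-exposed cultures were compared with vehicle cultures, and reduced growth was taken as inhibition.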

Assay [6] can be described thus: NCI Yeast Anticancer Drug Screen. Data for the mlh1 rad18 strain (AID 175). To be noted: S. cerevisiae mlh1 rad18 strain growth inhibition, active compounds read high. An outline of the steps:
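Steps: expose repair-defective yeast to compound; measure growth; express inhibition against vehicle-treated controls.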

Where [7] appears, read: at 5.0 µM (retest, dose inferred, filed as 0.5).
Setting [8] is: at 50.0 µM (retest, dose inferred, filed as 5.0).

Turning to `O=c1[nH]ccc(CNC23CC4CC(CC(C4)C2)C3)c1O`, the growth inhibition in assay [1] (setting [7]) is 5%; in assay [1] (setting [8]) it was 11%; in assay [1] (at 50.0 µM), 49.9%; in assay [2] (setting [7]), 10%; in assay [2] (setting [8]), 33%; in assay [2] (at 50.0 µM), 21.4%. The growth inhibition was 18% in assay [3] (setting [7]); 67% in assay [3] (setting [8]); 61.9% in assay [3] (at 50.0 µM); 10% in assay [4] (setting [7]); 11% in assay [4] (setting [8]); 39.9% in assay [4] (at 50.0 µM). Besides, the growth inhibition in assay [5] (setting [7]) was 7%; in assay [5] (setting [8]) it was 49%; in assay [5] (at 50.0 µM) it was 36.4%; in assay [6] (setting [7]) it was 6%; in assay [6] (setting [8]) it was 38%; in assay [6] (at 50.0 µM), 81.5% (active).

Regarding `COc1ccc2nc3cc(Cl)ccc3c(Nc3ccc(O)c(CNCCO)c3)c2c1`, the growth inhibition was -27% in assay [1] (setting [7]); 63% in assay [1] (setting [8]); 88.9% (active) in assay [1] (at 50.0 µM); -1% in assay [2] (setting [7]); -6% in assay [2] (setting [8]); 31.9% in assay [2] (at 50.0 µM). In addition, the growth inhibition in assay [3] (setting [7]) was -5%; in assay [3] (setting [8]) it was 44%; in assay [3] (at 50.0 µM), 81% (active); in assay [4] (setting [7]), -2%; in assay [4] (setting [8]), -11%; in assay [4] (at 50.0 µM), 17.2%. Besides, the growth inhibition was 0% in assay [5] (setting [7]); -4% in assay [5] (setting [8]); -7.15% in assay [5] (at 50.0 µM); -9% in assay [6] (setting [7]); 12% in assay [6] (setting [8]); 29.6% in assay [6] (at 50.0 µM).

`CCOC(=O)C(CO)c1nc2c([nH]c1=O)c(=O)n(C)c(=O)n2C` (configuration not stated): the growth inhibition in assay [1] (setting [7]) is 5%; in assay [1] (setting [8]), 18%; in assay [1] (at 50.0 µM) it was 29.9%; in assay [2] (setting [7]), 14%; in assay [2] (setting [8]), 17%; in assay [2] (at 50.0 µM), 43.5%. Also, the growth inhibition is 33% in assay [3] (setting [7]); 60% in assay [3] (setting [8]); 50.5% in assay [3] (at 50.0 µM); -4% in assay [4] (setting [7]); 5% in assay [4] (setting [8]); -2.95% in assay [4] (at 50.0 µM). The growth inhibition in assay [5] (setting [7]) was 6%; in assay [5] (setting [8]), 39%; in assay [5] (at 50.0 µM), 52.9%; in assay [6] (setting [7]) it was 17%; in assay [6] (setting [8]) it was 18%; in assay [6] (at 50.0 µM), 83.5% (active).

Consider `O=c1ccccn1CCc1cccc2cc(O)ccc12`, for which the growth inhibition in assay [1] (setting [7]) was -3%; in assay [1] (setting [8]) it was -1%; in assay [1] (at 50.0 µM), 12.9%; in assay [2] (setting [7]) it was -2%; in assay [2] (setting [8]) it was 4%; in assay [2] (at 50.0 µM), 9.25%. Also, the growth inhibition in assay [3] (setting [7]) is -3%; in assay [3] (setting [8]) it was -3%; in assay [3] (at 50.0 µM), 10.6%; in assay [4] (setting [7]), -1%; in assay [4] (setting [8]) it was -12%; in assay [4] (at 50.0 µM) it was -12.3%. The growth inhibition in assay [5] (setting [7]) was 0%; in assay [5] (setting [8]) it was 4%; in assay [5] (at 50.0 µM), 71% (active); in assay [6] (setting [7]) it was -3%; in assay [6] (setting [8]), 3%; in assay [6] (at 50.0 µM), 23.2%.
